Source: PubChem BioAssay (National Center for Advancing Translational Sciences (NCATS))
An excerpt weighted towards active compounds, which were near 2.4% of everything screened.
Pol beta inh = DNA polymerase beta (human) inhibition. P06746. Pol beta primer extension/strand displacement, fluorescence kinetic. Potency, µM (series often up to 114 µM), without a hit: at the highest dose activity change, negative = inhibition, most hits filed as inhibitors. actives 1.3% (n = 340,000); further: on the % scale 0 is the no-effect control and ±100 the full control effect
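Values derive from four-parameter Hill fits of normalized kinetic data: reads at 0 and 10 min following addition of 50 nM substrate to 10 nM Pol beta preincubated 15 min with compound.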
Pol iota inh = inhibitors of human DNA polymerase iota; Pol iota fluorescent replication assay, 10 min; Potency, µM (highest dose often 115 µM), inactives show top-dose activity, negative = inhibition, hits mostly inhibitors; actives 1% (n = 390,000)
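Pol iota at 10 nM preincubated 15 min with compounds at room temperature; reaction started with fluorescent substrate, 50 nM final. Fluorescence read kinetically at 0 and 10 min; buffer-only wells as negative control.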
POLK inh = DNA polymerase kappa (human) inhibition. Q9UBT6. actives 0.53% (n = 400,000). purified Pol kappa, fluorescent DNA synthesis assay, 10 min. Potency, µM (doses to about 107 µM), for inactives: at the top dose activity, negative = inhibition, hits mostly inhibitors; further: on the % scale 0 is the no-effect control and ±100 the full control effect
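Kinetic fluorescence readout at 0 and 10 min followed reaction start with substrate at 50 nM final. Beforehand, enzyme (10 nM Pol kappa) stood 15 min with compound at room temperature; buffer-only wells were negative controls.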
WRN inhibitor = inhibitors of human WRN helicase; WRN helicase unwinding, fluorescent forked duplex, kinetic; actives 0.46% (n = 360,000); AID 651768; Potency, µM (series often up to 114 µM), inactives show at the highest dose activity change, negative = inhibition, actives largely listed as inhibitors; further: on the % scale 0 is the no-effect control and ±100 the full control effect; nearly all actives have a fitted effect of over 55% in size
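Enzyme (20 nM final) and test compound sit together 15 min at room temperature before substrate addition. Substrate is a single-forked duplex oligonucleotide (100 nM) labelled with fluorophore and quencher, with 2 mM ATP; helicase unwinding raises red fluorescence, read kinetically.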
Pol eta inh = DNA polymerase eta (human) inhibition; Q9Y253; recombinant Pol eta, fluorescent DNA replication assay; Potency, µM (doses to about 114 µM), for inactives: top-dose activity change, negative = inhibition, usual class: inhibitors; actives 1.2% (n = 390,000); AID 588591; further: on the % scale 0 is the no-effect control and ±100 the full control effect
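Pol eta (10 nM) was preincubated with compounds for 15 min at room temperature, after which fluorescent replication substrate (50 nM final) was added to start the reaction. Fluorescence was read kinetically at 0 and 10 min.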
FEN1 inhibitor = human FEN1 inhibition; P39748; Recombinant FEN1 flap cleavage, fluorescence, 15 min; Potency, µM (highest dose often 114 µM), for inactives: at the highest dose activity change, negative = inhibition, actives largely listed as inhibitors; actives 0.35% (n = 390,000); AID 588795; further: on the % scale 0 is the no-effect control and ±100 the full control effect; nearly all actives have a fitted effect of over 65% in size
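Steps: FEN1 (10 nM) dispensed; compound added by pin tool; 15 min at room temperature; substrate added to 50 nM final; reads at 0 min and 15 min; data normalized and fitted (four-parameter Hill).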
Active calls of the source: *; ? = inconclusive; / = no result shown; ! = not active in a repeat; [ ] = dose if it differs, or a comment. The call rests on the fitted dose curve; in most records, active means well fitted curve in the direction sought with a large enough effect; inconclusive means small, poorly fitted or top-dose-only effect, or another doubt; inactive means no such curve, though single readings can be large; an effect the other way counts as inactive or inconclusive. Potency means the concentration at half of the fitted maximal effect.

SMILES	Pol beta inh	Pol iota inh	POLK inh	WRN inhibitor	Pol eta inh	FEN1 inhibitor
COC1=CC(=O)C(O)=C(CCCCCCC/C=C/CCCCCCCC2=C(O)C(=O)C=C(OC)C2=O)C1=O	/	7.9µM*	20µM*	35µM*	3.5µM*	20µM*
O=C(CNS(=O)(=O)c1ccc(Br)cc1)OCc1cc(=O)n2cc(Br)ccc2n1	35µM*	/	/	/	/	/
CCOC(=O)c1c(NC(=O)c2cc(-c3ccc(Cl)cc3)on2)sc(C)c1C	?	-16%	-11%	/	-11%	12%
C[n+]1cccc2ccc3c(c21)OC(N)=C(C#N)C3c1ccccc1 (configuration not stated)	3%	18µM*	-16%	-5%	-3%	-10%
COc1ccc(-n2c(C)c(C(C)=O)c3cc(OC(=O)c4ccc(C)cc4)ccc32)cc1	1%	-9%	1%	/	-17%	6%
CN=c1scc(-c2ccccc2F)n1/N=C/c1ccc[nH]1	2%	13%	-19%	0%	-4%	0%
O=C(NC1CCCCC1)C(c1ccc(C(F)(F)F)cc1)n1c(=O)c(-c2ccco2)nc2ccccc21 (configuration not stated)	/	/	/	-8%	/	/
COc1ccc(NC(=O)Nc2ccc([N+](=O)[O-])cc2)cn1	28µM*	?	-40%	?	?	-18%
O=C(O)c1cc(Cl)c2c(c1)OCO2	?	?	-39%	-11%	22µM*	-16%
Cc1cc(C(=O)OCC(=O)Nc2sc3c(c2C#N)CCC(C)C3)c2ccccc2n1 (configuration not stated)	18µM*	56µM*	?	-13%[57.1 µM]	79µM*	-7%
Cc1cc(NC(=O)Cn2c(=O)oc3cc(S(=O)(=O)N4CCCC4)ccc32)ccc1Br	13µM*	-3%	2%[60.1 µM]	/	-20%	-3%
COc1cccc(CN(C(=O)c2ccco2)C2CCS(=O)(=O)C2)c1 (configuration not stated)	-3%	21%	-9%	-10%	5%	20%
O=C(COC(=O)c1ccc(Br)o1)NCc1ccc2c(c1)OCO2	/	7%	-8%	-1%	-6%	-1%
CCOC(=O)Cc1cc(=O)c2c(=O)n(-c3ccccc3)[nH]c2[nH]1	2%	22µM*	22µM*	-7%[57.1 µM]	-11%	-3%
O=C(CSc1nc2ccccc2s1)NC(=O)NCc1ccco1	22µM*	-13%	-25%	-9%	-7%	-12%
CCOc1ccccc1NC(=O)CCc1nc(-c2cccc(C)c2)no1	25%	-6%	-4%	/	-23%	-13%
CC(C)(C)S(=O)N1Cc2ccc(CO)cc2[C@@H]1CCO (some centres not stated)	/	78%	2%	0%	-5%	30%
CC1=C(c2ccc(C)c(C)c2)S(=O)(=O)N=C1N1CCN(c2cccc(C)c2)C(C)C1 (configuration not stated)	-1%	10%	-1%	/	-8%	-7%
Oc1ccc(Nc2nc3ccccc3nc2Nc2ccc(O)cc2)cc1	40µM*	?	-16%	-29%	?	?
CC1=NN(c2ccccc2)C(=O)/C1=C\C=C1/N(C)c2ccccc2C1(C)C	16%	-19%	-9%	10%	-11%	?
CN(CC(=O)O)c1ccc(/C=C2\C=Cc3ccccc32)cc1	/	50%	56µM*!	/	/	-1%
COc1cccc(OCc2cc(/C=N/Nc3ccc(C(=O)O)cc3)ccc2OC)c1	-3%	8%	-13%	-21%	50µM*	-24%
CN(N=O)c1ccc(/C=C/c2ccnc3ccccc23)cc1	/	?	-3%	/	/	-4%
COc1ccc2c(c1O)C(=O)c1ccccc1C2=O	3%	/	/	/	/	/
CCN1C(=O)/C(=C/c2cn(-c3ccccc3)nc2-c2cccnc2)SC1=S	/	-2%	3%	8%	-19%	-3%
O=c1ccc2cc3c([nH]c4ccc(Br)cc43)oc-2c1O	10µM*	/	/	/	/	/
